For 31 compounds, growth results are on record in PubChem BioAssay (NCI).

About 83,000 compounds went through this panel and 20% of them were active in at least one assay; those are over-represented in the sample as a whole.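 Cells were grown in 96-well plates and exposed to the test compound at a single concentration for 48 hours; results are reported as percent growth, with values below 10 considered active.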 Unmarked numbers belong to inactive results. Calls of active or inactive are those of the source.

This experiment relates to SR leukemia. Nature of the experiment: NCI-60 one-dose screen, 48 h (100 = growth as untreated, 0 = no growth, -100 = all killed). To be noted: 10 µM unless noted.
`O=C(Nc1ccc(S(=O)(=O)N2CCCCC2)cc1)C(Cl)Cl`: the growth was 95.7%.

As for `O=C(c1ccc(Cl)cc1)C1[C@H](c2ccccc2Cl)[C@@H](c2ccccc2)NC12C(=O)Nc1ccccc12` (stereo partly specified), the growth is -41% (active).

As to `O=C(c1ccc(O)cc1)C1[C@H](c2ccc(Cl)cc2)[C@@H](c2ccccc2)NC12C(=O)Nc1ccccc12` (stereo partly specified), the growth was -47.2% (active).

`Cc1ccc2nc(SCc3ccccc3F)n(-c3ccccc3)c(=O)c2c1`: the growth is 109%.

Turning to `CCCCNc1ccc2c3c(cccc13)C(=O)N(NCC(O)COc1ccc3c(C)cc(=O)oc3c1)C2=O` (stereo unspecified), the growth was 70.2%.

With `c1n[nH]cc1-c1nc2ccc3[nH]ncc3c2c2c1CC1(CC2)COC1`, the growth is 5.21% (active).

As to `CCN1CCN(Cc2ccc(C(=O)Nc3cccc(Nc4ccc5c(OC)cccc5n4)c3)cc2C(F)(F)F)CC1`, the growth was -35.1% (active).

For the compound `O=C(NN1C(=O)/C(=C/C=C/c2ccc([N+](=O)[O-])o2)SC1=S)c1ccc([N+](=O)[O-])cc1`, the growth was -5.7% (active).

With `C=CCn1c(O)c(N=Nc2nc(-c3cc4ccccc4oc3=O)cs2)c2ccccc21`, the growth is 16.2%.

Turning to `CCCCCCCCCCCCCCCCCC(=O)Nc1ccc(OC)cc1`, the growth is 97.7%.

As for `Cn1cc(-c2cc(N)n3nc(-c4c[nH]c5ccc(Cl)cc45)cc3n2)c2cc(Br)cnc21`, the growth is -40.9% (active).

With `COC(=O)c1ccc(-c2c(-c3ccccc3)c(F)c3oc(C(=O)OC)c(N)c3c2-c2ccccc2)cc1`, the growth is 76.9%.

As to `COc1ccc(-c2nc3ccccc3n2CC(=O)N=Nc2c(O)[nH]c3ccc(Br)cc23)cc1`, the growth was 7.92% (active).

On to `O=C(N/N=C/c1c[nH]c2ccccc12)Nc1ccccc1Cl`, for which the growth is 5.61% (active).

Regarding `COc1ccc(CCC2NCCc3c(Br)c4c(c(OC)c32)OCO4)cc1` (stereo unspecified), the growth was -6.62% (active).

Take `CN(C)c1nc(NCCNS(=O)(=O)c2ccc(C(=O)/C=C/c3ccc(Cl)cc3)cc2)nc(N2CCOCC2)n1`: the growth was -12.8% (active).

Turning to `COc1ccccc1NC(=O)N/N=C/c1c[nH]c2ccccc12`, the growth is 14.6%.

With `O=C1/C(=C/c2cnc(-c3ccccc3)s2)SC(=S)N1Cc1ccc2c(c1)OCO2`, the growth was 67.5%.

`N#CC1=C(c2cccs2)Nc2c(c(-c3ccccc3)nn2-c2ccccc2)C12C(=O)Nc1ccccc12` (stereo unspecified): the growth was 1.46% (active).

As for `COc1ccc2[nH]c(=O)cc(-n3ncc(C(=O)/C=C/c4cc(OC)c(OC)c(OC)c4)c3C)c2c1`, the growth was -11.8% (active).

For `C[C@H](NC(=O)c1ccc2c(-c3ccc(C(F)(F)F)cc3)cccc2c1)c1ccccn1`, the growth is 33.3%.

On to `Cn1cc(Nc2ncnc(-c3ccc(N4CCCC4)c(C#N)c3)n2)cn1`, for which the growth is 28.7%.

Regarding `CCCCCCCCc1cccc(CC(=O)Nc2ccc(C)cc2C(=O)O)c1`, the growth was 31.1% [25 µM].

`O=C1CCC(N2C(=O)c3cccc(NCCCCCC(=O)N4CCN(c5ccc6nc7c(nc6c5C(F)(F)F)C(=O)c5ncccc5C7=O)CC4)c3C2=O)C(=O)N1` (stereo unspecified): the growth is 8.9% (active).

As for `CN1C(=O)/C(=C\C(=O)c2cc3ccccc3oc2=O)c2ccccc21`, the growth was 38%.

For `Cc1ccc2nc(NC(=O)Nc3cccc(Cl)c3)sc2c1`, the growth is 89.9%.

`O=C1Nc2ccccc2/C1=C\c1ccc(OCC(=O)c2ccc(Br)cc2)cc1`: the growth is 36.3%.

In the case of `COc1ccc2[nH]cc(-c3cc(N)n4nc(-c5c[nH]c6ccccc56)cc4n3)c2c1`, the growth was 11.1%.

As to `Cn1cc(-c2cc(N)n3nc(-c4c[nH]c5ccc(Cl)cc45)cc3n2)c2cccnc21`, the growth is -26.2% (active).

Consider `Cc1ccc(-c2cc(C(=O)N=Nc3c(O)[nH]c4ccc(F)cc34)c3ccccc3n2)cc1`, for which the growth was 56.8%.

As for `O=C(NN1C(=O)/C(=C/C=C/c2ccc([N+](=O)[O-])o2)SC1=S)c1ccncc1`, the growth was -24.7% (active).
